# Test results taken from PubChem BioAssay (EPA / NIEHS).
# Where “and” joins values, the source holds several entries; their conditions need not be identical. Equal values may be shown once. Where a structure was tested more than once in an assay, its records may differ in their call. Calls of active or inactive are those of the source. The calls were made as follows: active = hit-call score of the fitted dose curve at least 0.9, where 1 is the maximum; inactive = score below 0.9.
# Experiment: CCTE_Mundy_HCI_Cortical_NOG_NeuriteLength: CCTE's Neurite Outgrowth Assay in rat cortical cells for Neurite Length, Mundy Lab (AID 2284213);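 as to AC50: neurites imaged about 48 to 50 h after chemical exposure began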
# Experimental: CCTE_Mundy_HCI_Cortical_NOG is a multiplexed, cell-based-readout assay that uses rat primary cortical cells with measurements taken at 50.33 hours after chemical dosing in a microplate: 96-well plate.CCTE_Mundy_HCI_Cortical_NOG_NeuriteLength is one of four components of the CCTE_Mundy_HCI_Cortical_NOG assay. It measures neurite outgrowth related to the neurite length using High Content Imaging of fluorescently labelled markers.[…] Using a type of morphology reporter, loss -of-signal activity can be used to understand developmental effects.
# Exposure starts 2 hours post-plating by adding 10 ul of the working solution to 90 ul of media in the wells for a 1/10 dilution. Forty-eight hours after chemical treatment cells are fixed by direct addition of 100 ul of warm (37C) Dulbecco's phosphate buffered saline (DPBS) fixative solution containing 8% paraformaldehyde, 8% sucrose, and 0.1% of 3 mg/ml Hoechst 33342 into each well. Primary antibodies are prepared by dilution in Immunocytochemical Staining Buffer (ISB), 10X Dulbecco's PBS, 0.1% Saponin, 5% Bovine Serum Albumin, 0.5% NaN3 (Sodium Azide) and betaIII-tubulin (rabbit anti-betaIII-tubulin, 1:800) followed by Alexa Fluor-488 secondary (1:500) to label neuronal cell bodies and neurites. A Cellomics ArrayScan VTi HCS Reader is used for automated image acquisition and analysis of neurite outgrowth.
SMILES,outcome,AC50
CN1COCN(Cc2cnc(Cl)s2)C1=N[N+](=O)[O-],inactive,
CCOP(=O)(OCC)Oc1cc(C)nc(C(C)C)n1,inactive,
O=[N+]([O-])c1cc(C(F)(F)F)c(Cl)c([N+](=O)[O-])c1Nc1ncc(C(F)(F)F)cc1Cl,,0.8 µM (active)
CC[C@H](C)[C@H]1O[C@]2(C=C[C@@H]1C)C[C@@H]1C[C@@H](C/C=C(\C)[C@@H](O[C@H]3C[C@H](OC)[C@@H](O[C@H]4C[C@H](OC)[C@@H](NC)[C@H](C)O4)[C@H](C)O3)[C@@H](C)/C=C/C=C3\CO[C@@H]4[C@H](O)C(C)=C[C@@H](C(=O)O1)[C@]34O)O2,,1.24 µM (active) and 1.58 µM (active)
CCOP(=S)(Oc1cnc(C(C)(C)C)nc1)OC(C)C (centres undefined),inactive,26.1 µM (active)
CCCCSP(=O)(SCCCC)SCCCC,,86.1 µM (active) and 75.3 µM (active)
CON=C(C(=O)OC)c1ccccc1CON=C(C)c1cccc(C(F)(F)F)c1,,1.14 µM (active)
CN(C)[C@@H]1C(=O)C(C(N)=O)=C(O)[C@@]2(O)C(=O)C3=C(O)c4c(O)cccc4[C@@](C)(O)[C@H]3[C@H](O)[C@@H]12,inactive,
CC(C)N(C(=O)SCC(Cl)=C(Cl)Cl)C(C)C,inactive,
CCOP(=O)(SC(C)CC)N1CCSC1=O (centres undefined),inactive,
CCOP(=O)(NC(C)C)Oc1ccc(SC)c(C)c1 (centres undefined),inactive,
COP(=O)(NC(C)=O)SC (centres undefined),inactive,
CCOP(=S)(OCC)OC(Cl)C(Cl)(Cl)Cl (centres undefined),,66.9 µM (active) and 32.2 µM (active)
CCOP(=S)(OCC)Oc1cc(C)nc(C(C)C)n1,inactive,
CCOC(=O)CC(SP(=O)(OC)OC)C(=O)OCC (centres undefined),inactive,
COP(=O)(OC)C(O)C(Cl)(Cl)Cl (centres undefined),inactive,
S=C1NCCN1,inactive,
CC(=NC#N)N(C)Cc1ccc(Cl)nc1,inactive,
CSC1=N[C@@](C)(c2ccccc2)C(=O)N1Nc1ccccc1,inactive,
CCCSP(=O)(OCC)SCCC,inactive,
CCOP(=S)(OCC)Oc1ccc2c(C)c(Cl)c(=O)oc2c1,,84.7 µM (active)
COP(=O)(OC)OC(Br)C(Cl)(Cl)Br (centres undefined),,29.4 µM (active) and 20.6 µM (active)
CCCSP(=O)(OCC)Oc1ccc(Br)cc1Cl (centres undefined),inactive,
CCOP(=S)(OCC)SCCSCC,inactive,
C[N+]1(C)CCCCC1,inactive,
CCOP(=S)(OCC)Oc1ccc([N+](=O)[O-])cc1,inactive,
C=C(C)[C@H]1Cc2c(ccc3c2O[C@@H]2COc4cc(OC)c(OC)cc4[C@@H]2C3=O)O1,,0.0253 µM (active)
CC1=NNC(=O)N(/N=C/c2cccnc2)C1,inactive,
